DAX1 inh: DAX1 (NR0B1) inhibition, primary screen | HEK293T StAR-luciferase reporter, SF-1/DAX-1 repression relief | AID 652010 | 370,000 compounds, 1.1% hits | inhibition, % at 6.8 µM;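 active means inhibition above the mean over all tested compounds plus 3 SD, cut at about 3.6% in these data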;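 further: higher inhibition means more luminescence from relief of DAX-1 repression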
SMARCA2 act: activators of SMARCA2 function. MG213 cells, MMTV-luciferase reporter, dexamethasone, overnight. activation, % at 9.1 µM. 370,000 compounds, 1% hits. AID 652017; in the data active means activation above about 7.8%
ssDAF-12 act: activators of S. stercoralis DAF-12 nuclear receptor; HEK293 ssDAF-12/GRIP1 lit1-tk-luc reporter, luminescence; % of 3 µM dafachronic acid response; activation, % at 6.8 µM; 370,000 compounds, 1% hits;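 active means activation above the mean over all tested compounds plus 3 SD, cut at about 0.9% in these data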
hgDAF-12 ag: agonists of H. glycines DAF-12 nuclear receptor; HEK293 GAL4-hgDAF12 UAS-luciferase reporter, agonist luminescence; normalized to butyrate control; activation, % at 6.8 µM; 370,000 compounds, 1.8% hits;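 active means activation above a cutoff set at the mean of all screened compounds plus 3 SD, cut at about 10% in these data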
hcDAF-12 act: activates DAF-12 receptor from parasite H. contortus; HEK293 hcDAF-12 lit1-tk-luc reporter, luminescence; 0% DMSO, 100% Δ7-dafachronic acid; 370,000 compounds, 1.4% hits; AID 652067; activation, % at 6.8 µM;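 active means activation above the mean of all tested compounds plus 3 SD, cut at about 5.5% in these data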
SMARCA2 conf: confirmation of SMARCA2 (BRM) function activators | MG213 cells, MMTV-luciferase with dexamethasone, luminescence, overnight; MG213 cells expressing E1A, Rb sequestered; DMSO wells 0%, reference activator 100% | shares compounds with SMARCA2 act | activation, % at 9.1 µM | 3,500 compounds, 30% hits;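 active means activation above its plate's cutoff, the mean activation of tested wells plus 3 SD, cut at about 7.9% in these data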
VP16 Luc act: GAL4-VP16 reporter activation counter-screen; shares compounds with SMARCA2 act; HEK293 GAL4-VP16 pG5luc reporter, luciferase luminescence; scaled: DMSO wells 0%, SAHA wells 100%; 3,500 compounds, 41% hits; AID 686939; activation, % at 9.1 µM;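 active means activation above the solvent-only control well mean plus 3 SD, averaged across control plates, cut at about 5.2% in these data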
Large screens that a line does not name were inactive (follow-up assays come after a bar, where shown); ! = a repeat was not active. Only some compounds are listed: those with a hit (about 4.2% of all), similar ones and a draw of the others.

COc1ccc(S[C@]2(C(=O)N3CCN(c4ncccn4)CC3)CC(=O)N(c3ccc4ccccc4c3)[C@@H]2c2ccc(OC)cc2)cc1	none
COc1ccc(NC(=O)n2nc(OC(=O)c3cccs3)cc2N)cc1	SMARCA2 act 9.1 | SMARCA2 conf inactive | VP16 Luc act inactive
O=C(N/N=C/c1ccc(-c2ccccc2C(=O)O)o1)c1cccs1	SMARCA2 act 8.6, hgDAF-12 ag 12 | SMARCA2 conf inactive | VP16 Luc act inactive
O=C(Nc1ccccc1)NC1CCCCCCC1	SMARCA2 act 12 | SMARCA2 conf inactive | VP16 Luc act inactive
CCOC(=O)c1ccccc1NC(=O)C1CCCO1 (stereo unspecified)	none
O=C(Nc1cccc(O)c1)c1cc(-c2ccc3c(c2)OCO3)on1	none
O=C(NNC(=S)Nc1ccc(F)cc1F)c1ccco1	SMARCA2 act 12 | SMARCA2 conf 8.6 | VP16 Luc act inactive
O=C(CCN1C(=O)/C(=C\c2ccccc2)SC1=S)NNC(=O)c1ccncc1	SMARCA2 act 9.7 | SMARCA2 conf inactive | VP16 Luc act inactive
Oc1ccc(Cl)cc1CNc1ccc(Br)cn1	SMARCA2 act 9.9 | SMARCA2 conf 11 | VP16 Luc act 10
O=C(NC(=S)Nc1cccc(O)c1)c1ccco1	SMARCA2 act 9.1, ssDAF-12 act 1.7 | SMARCA2 conf inactive | VP16 Luc act 7.6
CC(=O)N1CCC(C(=O)N2c3ccccc3N=C(c3ccc4c(c3)OCO4)C2C(=O)NCc2ccccc2)CC1 (stereo unspecified)	none
Cc1nc(-c2cc(C#N)c(Sc3ccc(Cl)cc3Cl)nc2C)cs1	SMARCA2 act 10 | SMARCA2 conf inactive | VP16 Luc act inactive
Cc1cc(C)n(CCNC(=O)[C@H]2O[C@@H](n3cnc4c(N)ncnc43)[C@H](O)[C@@H]2O)n1	none
CCc1ccccc1-n1ncc(C(=O)Nc2ccc(OC)cc2)c1C	SMARCA2 act 8.0 | SMARCA2 conf inactive | VP16 Luc act 12
COC(=O)c1sccc1NC(=O)c1ccc(OC)cc1	SMARCA2 act 17 | SMARCA2 conf inactive | VP16 Luc act inactive
O=C(Nc1cccnc1)c1cc(-c2ccccc2)on1	none
COC(=O)C1CN(CCO)CCS(=O)(=O)N1Cc1cn(Cc2ccccc2Br)nn1 (stereo unspecified)	none
Cc1cc(C2=NNC(=NC3CC3)SC2)c(C)n1-c1ccccc1	none
CCn1cc(CNC(=O)NC2CCCCC2)c(C)n1	SMARCA2 act 12 | SMARCA2 conf inactive | VP16 Luc act inactive
CN1C(=O)c2cc(NC(=O)Nc3ccccc3)ccc2OC[C@H]2O[C@@H](CC(=O)N[C@H]3CCN(Cc4ccccc4)C3)CC[C@@H]21	none
O=S1(=O)c2ccc(Br)cc2OC[C@H](Cc2ccccc2)N1Cc1cn(Cc2ccc(F)cc2)nn1	none
Cc1ccnc(NC(=O)CCCOc2cc(=O)n(C)c3ccccc23)c1	SMARCA2 act 22! | SMARCA2 conf 9.1 | VP16 Luc act inactive
COc1cccc2c(=O)c(C(=O)NCCc3ccccc3)c[nH]c12	none
CCCCN1CCS(=O)(=O)N(Cc2cn(Cc3cccc(Cl)c3)nn2)C(C(=O)OC)C1 (stereo unspecified)	none
Fc1cccc(C2NN=C(c3ccccc3)S2)c1 (stereo unspecified)	DAX1 inh 4.5, SMARCA2 act 12, ssDAF-12 act 2.3, hgDAF-12 ag 28, hcDAF-12 act 10 | SMARCA2 conf 14 | VP16 Luc act 13
COC(=O)C1=C(C)N(C)C(=NCc2ccccc2C(F)(F)F)NC1c1cccc(F)c1 (stereo unspecified)	none
O=[N+]([O-])c1ccccc1Nc1nc(-c2cccnc2)cs1	SMARCA2 act 9.2, hcDAF-12 act 5.6 | SMARCA2 conf 9.6 | VP16 Luc act 7.7
CCN1CCc2c(sc(NC(=S)NC(=O)c3ccco3)c2C(N)=O)C1	SMARCA2 act 9.8 | SMARCA2 conf inactive | VP16 Luc act inactive

Bioassay records deposited in PubChem BioAssay by The Scripps Research Institute Molecular Screening Center.
